# Laboratory results as given in the supplement of paper PMC3342239.
# Counter-ions that a name gives are not always drawn.
# Test system: Saccharomyces cerevisiae
# Assay: fraction of cells in G1 phase (DNA content, flow cytometry); higher = more cells with unreplicated DNA (G1 delay)
# Conditions: temperature: 30 C; YPD; JTY2953 pdr5 snq2 (sensitized); drug added to: cultures diluted from stationary phase; 6-7 h
# Procedure, shortened: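 S. cerevisiae in YPD at 30°C was dosed with library drugs, using a final 20 µg/ml for sensitized JTY2953 diluted 1∶200 from overnight and fixed at 6–7 h, or dosing dividing JTY2953 (fixed at 6 h) and BY4741 (fixed at 4.33 h). Ethanol-fixed, SYTOX Green-stained cells were read by flow cytometry (10,000 events). The G1 fraction is taken as the Dean-Jett-Fox G1 peak area divided by the G1 and G2/M areas combined.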
row,Compound,fraction of cells in G1 phase
1,CCCC(CCC)C(=O)O [Valproic acid] (138.681 µM),0.541
2,Cc1ncc([N+](=O)[O-])n1CCO [Metronidazole] (116.852 µM),0.422
3,CN1C2CCCC1CC(NC(=O)c1nn(C)c3ccccc13)C2 (stereo not given) [Granisetron] (64.0168 µM),0.486
4,CCn1cc(C(=O)O)c(=O)c2cc(F)c(N3CCNCC3)cc21 [Norfloxacin] (62.6295 µM),0.455
5,O=C(O)COCCN1CCN(C(c2ccccc2)c2ccc(Cl)cc2)CC1 (stereo not given) [Cetirizine 2HCl] (43.3088 µM),0.492
6,O=C(O)CCCc1ccccc1 [Sodium phenylbutyrate] (107.418 µM),0.491
7,CN(C)CCC[C@@]1(c2ccc(F)cc2)OCc2cc(C#N)ccc21 [Escitalopram] (61.652 µM),0.496
8,C=CC[N+]1([C@H]2C[C@H]3[C@@H]4CC[C@H]5C[C@H](O)[C@@H](N6CCOCC6)C[C@]5(C)[C@H]4CC[C@]3(C)[C@H]2OC(C)=O)CCCC1 [Rocuronium bromide] (37.7508 µM),0.479
9,CC(=O)[C@H]1CC[C@H]2[C@@H]3CC=C4C[C@@H](O)CC[C@]4(C)[C@H]3CC[C@]12C [Pregnenolone] (63.1936 µM),0.586
10,CCc1ccc(CCOc2ccc(CC3SC(=O)NC3=O)cc2)nc1 (stereo not given) [Pioglitazone] (56.1093 µM),0.477
11,CC[C@@H]1C(=O)OC[C@@H]1Cc1cncn1C [Pilocarpine HCl] (96.0327 µM),0.526
12,CC(C(=O)O)c1cccc(C(=O)c2ccccc2)c1 (stereo not given) [Ketoprofen] (78.6509 µM),0.502
13,CC1(C)C[C@@H]1C(=O)N/C(=C\CCCCSC[C@H](N)C(=O)O)C(=O)O [Cilastatin] (55.7942 µM),0.484
14,C[N+](C)(C)CCOC(=O)CCC(=O)OCC[N+](C)(C)C [Succinylcholine] (68.8691 µM),0.467
15,C[C@]12C[C@H](O)[C@H]3[C@@H](CCC4=CC(=O)CC[C@@]43C)[C@@H]1CC[C@@H]2C(=O)CO [Corticosterone] (57.7249 µM),0.512
16,CCCOc1ccc2[nH]c(NC(=O)OC)nc2c1 [Oxibendazole] (80.2338 µM),0.481
17,C#Cc1cccc(Nc2ncnc3cc(OCCOC)c(OCCOC)cc23)c1 [Erlotinib] (50.8329 µM),0.527
18,CC(C)NCC(O)COc1ccc(CCOCC2CC2)cc1 (stereo not given) [Betaxolol HCl] (65.054 µM),0.525
19,CC(=O)O[C@H]1C(=O)[C@@]2(C)[C@H]([C@H](OC(=O)c3ccccc3)[C@]3(O)C[C@H](OC(=O)[C@H](O)[C@@H](NC(=O)c4ccccc4)c4ccccc4)C(C)=C1C3(C)C)[C@]1(OC(C)=O)CO[C@@H]1C[C@@H]2O [Taxol] (23.4212 µM),0.481
20,CC(Oc1c(Cl)cccc1Cl)C1=NCCN1 (stereo not given) [Lofexidine] (77.1792 µM),0.483
21,O=C(O)CCC(=O)c1ccc(-c2ccccc2)cc1 [Fenbufen] (78.6509 µM),0.572
22,CCN1CCN(C(=O)N[C@@H](C(=O)N[C@@H]2C(=O)N3[C@@H]2SC(C)(C)[C@@H]3C(=O)O)c2ccccc2)C(=O)C1=O [Piperacillin] (38.6425 µM),0.462
23,Cc1nccn1CC1CCc2c(c3ccccc3n2C)C1=O (stereo not given) [Ondansetron] (68.1729 µM),0.463
24,CN/C(=N\CCSCc1nc[nH]c1C)NC#N [Cimetidine] (79.2571 µM),0.5
25,CN(C(=O)CCCOc1ccc2[nH]c(=O)ccc2c1)C1CCCCC1 [Cilostamide] (58.4041 µM),0.499
26,COc1ccc(CC2c3cc(OC)c(OC)cc3CC[N+]2(C)CCC(=O)OCCCCCOC(=O)CC[N+]2(C)CCc3cc(OC)c(OC)cc3C2Cc2ccc(OC)c(OC)c2)cc1OC (stereo not given) [Atracurium besylate] (21.5246 µM),0.474
27,Nc1nnc(-c2cccc(Cl)c2Cl)c(N)n1 [Lamotrigine] (78.0958 µM),0.493
28,COc1cc2nc(N3CCN(C(=O)C4COc5ccccc5O4)CC3)nc(N)c2cc1OC (stereo not given) [Doxazosin mesylate] (44.2981 µM),0.442
29,Oc1ncnc2[nH]ncc12 [Allopurinol] (146.936 µM),0.483
30,CC[C@@]1(O)C(=O)OCc2c1cc1n(c2=O)Cc2cc3cc(O)ccc3nc2-1 [10-hydroxycamptothecin] (54.8906 µM),0.499
